A selection: hits, their analogues and other compounds. The true share with any hit is near 3.6%.
Anthrax LF inh2 = Bacillus anthracis LF protease inhibitors, primary screen, biochemical, multiplex microsphere, MLPCN library; inhibition, % at 10 µM; actives 0.12% (n = 360,000); multiplex microsphere protease cleavage assay; Lethal factor (Bacillus anthracis), P15917; AID 588501, 2011
Target sequence (P15917 whole entry, looked up): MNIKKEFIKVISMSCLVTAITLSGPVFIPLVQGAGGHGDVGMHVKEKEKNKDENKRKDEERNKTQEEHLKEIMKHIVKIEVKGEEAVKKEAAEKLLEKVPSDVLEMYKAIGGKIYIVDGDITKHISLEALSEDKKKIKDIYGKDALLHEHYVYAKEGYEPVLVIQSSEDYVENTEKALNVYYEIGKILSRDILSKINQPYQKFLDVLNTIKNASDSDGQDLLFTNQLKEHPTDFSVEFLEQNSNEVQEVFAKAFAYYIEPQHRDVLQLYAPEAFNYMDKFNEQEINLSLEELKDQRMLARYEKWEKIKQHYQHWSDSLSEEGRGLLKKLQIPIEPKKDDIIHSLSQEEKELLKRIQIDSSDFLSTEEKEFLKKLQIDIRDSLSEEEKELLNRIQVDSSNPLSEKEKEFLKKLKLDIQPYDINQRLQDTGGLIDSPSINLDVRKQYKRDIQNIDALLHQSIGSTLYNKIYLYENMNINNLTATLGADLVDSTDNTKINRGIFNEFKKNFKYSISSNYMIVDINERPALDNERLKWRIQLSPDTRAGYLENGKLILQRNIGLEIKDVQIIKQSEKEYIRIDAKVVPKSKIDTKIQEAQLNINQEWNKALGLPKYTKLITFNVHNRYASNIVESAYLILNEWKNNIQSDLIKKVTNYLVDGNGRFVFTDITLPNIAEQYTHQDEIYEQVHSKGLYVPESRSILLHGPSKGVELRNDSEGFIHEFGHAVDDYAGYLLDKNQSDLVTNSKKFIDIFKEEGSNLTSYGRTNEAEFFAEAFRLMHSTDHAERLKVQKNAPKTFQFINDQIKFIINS
MazF activator = activators of E. coli MazEF toxin-antitoxin RNase, primary screen, biochemical, fluorescence, uHTS; Endoribonuclease toxin MazF (Escherichia coli (strain K12)), P0AE70; FAM/BHQ RNA-DNA oligo cleavage fluorescence, 5 h; activation, % at 20 µM; actives 0.32% (n = 350,000); in the data active means activation above about 50%
BoNT-A LC inh2 = BoNT/A light chain protease inhibitors, primary screen, biochemical, flow cytometry, MLPCN library; Botulinum neurotoxin type A light chain protease (Clostridium botulinum A str. ATCC 3502); multiplex microsphere protease substrate cleavage; inhibition, % at 10 µM; actives 0.17% (n = 360,000)
Bead autofluor = compound fluorescence in toxin protease inhibitor counterscreen; compound autofluorescence counterscreen, microsphere flow cytometry; stronger effect = higher value; fluorescence intensity (no concentration beside the values); actives 3.1% (n = 360,000); in the data active means fluorescence intensity above about 16000; inconclusive means no clear call, values can overlap the other calls
BoNT-F LC inh = BoNT/F light chain protease inhibitors, primary screen, biochemical, flow cytometry, MLPCN library | Multiplex microsphere protease cleavage assay | inhibition, % at 10 µM | actives 0.22% (n = 360,000); in the data active means inhibition above about 35%, passing the limit was not always enough; inconclusive means no clear call, values can overlap the other calls
Each line names hits and unclear results; the compound was inactive in the other large screens. Unless noted, no stated cut-off is given here; in the data, active means inhibition above about 30%; inconclusive means no clear call, values can overlap the other calls; inactive means below that.

Cc1ccc(NC(=S)NC(NC(=O)c2ccco2)C(Cl)(Cl)Cl)cc1 (centres undefined)	none
COc1ccc(/C(N)=N/OC(=O)/C=C/c2ccccc2)cc1	BoNT-F LC inh 62
CCOc1cc(S(=O)(=O)n2cc(-c3ccc(F)cc3)c(N)n2)cc(OCC)c1OCC	none
O=[N+]([O-])c1cccc(-c2nc(-c3ccccc3)c(-c3cccs3)[nH]2)c1	none
COC(=O)COc1ccc(S(=O)(=O)Nc2ccc(C(N)=O)cc2)cc1	none
CCC(C)(C(=O)NC1CCCCC1)N(Cc1ccco1)C(=O)c1cnccn1 (centres undefined)	Bead autofluor 16804
CCC(C)(C(=O)NC1CCCCC1)N(CC1CCCO1)C(=O)CNC(=O)c1ccccc1 (centres undefined)	none
Cc1nn(-c2cc(C)c3ccccc3n2)c2c1CCC2	Bead autofluor 20384
COC(=O)CCc1c(C)c(C#N)c2nc3ccccc3n2c1N1CCCC1	Bead autofluor 22382
COc1ccc(CC(NC(C)=O)C(=O)NC2CCN(C(=O)Nc3ccccc3Cl)CC2)cc1OC (centres undefined)	none
COc1cc(Cn2c3ccc(NC(=O)NCc4ccc(F)cc4)cc3c(=O)n2C)ccc1F	none (no result: MazF activator)
O=c1[nH]c(SCc2nc3c(cnn3-c3ccccc3)c(=O)[nH]2)nc2ccccc12	MazF activator 50, BoNT-F LC inh inconclusive
O=C(Nc1ccc(Cl)c(Cl)c1)Nc1nccs1	none
Cc1cc(C)nc(N2CCC(C(=O)NCc3ccco3)CC2)n1	none
CNc1cccc(-c2c(OC)cccc2OC)n1	none (no result: MazF activator)
Cn1c(SCC(=O)N2CCN(c3ccccc3)CC2)nnc1-c1cc2ccccc2o1	Bead autofluor 16756
CCCOc1ccc(C2C(=O)N(C3CCCCC3)CC(=O)N2CCCOCC)cc1OC (centres undefined)	Bead autofluor 22919
CN(CCO)C(=O)CCC(=O)Nc1ccc(S(N)(=O)=O)cc1	Bead autofluor 17212
N#Cc1c(N2CCCCC2)nc(N2CCCCC2)c2c1CCN(Cc1ccccc1)C2	BoNT-A LC inh2 inconclusive, Bead autofluor 18858
COc1ccc(/C=C/C(=O)OCC(=O)N2CCCCCC2)c(OC)c1	none
Cc1c(C(=O)N2CCN(c3ccccn3)CC2)oc2ccccc12	Bead autofluor 22383
O=[N+]([O-])c1ccc2c(c1)C(N1CCOCC1)/C(=C/COc1ccc(Cl)cc1Cl)O2 (centres undefined)	none
Cc1ccc(NC(=O)CSc2nnc(-c3cccs3)n2Cc2ccco2)cc1	none
Cc1cc(/C=C(\C#N)C(=O)OCC(=O)N(C)c2c(N)n(Cc3ccccc3)c(=O)[nH]c2=O)c(C)n1CC(C)C	none
CSCCC(NC(=O)C1CC1)c1nc2ccccc2[nH]1 (centres undefined)	Bead autofluor 20590
CCOc1ccc(S(=O)(=O)n2cc(-c3ccccc3)c(N)n2)cc1	Bead autofluor 23986
CC1(C)CC(NCCN2CCN(C3=CC(=C(C#N)C#N)CC(C)(C)C3)CC2)=CC(=C(C#N)C#N)C1	none
Cc1ccc2nc3cc([N+](=O)[O-])cc([N+](=O)[O-])c3cc2c1	MazF activator 354
Cn1nc(-c2ccc(C(=O)Nc3cccc(Cl)c3)cc2)c2ccccc2c1=O	MazF activator 101.0, BoNT-A LC inh2 inconclusive, Bead autofluor inconclusive
CC(C)Oc1ccc(OCCn2c(S(=O)(=O)O)nc3c(N)ncnc32)cc1	none
C=CCOC(=O)C1=C(C)Nc2nnnn2C1c1cccs1 (centres undefined)	Bead autofluor 17729
C=CCN1C(=O)C2(c3ccccc31)C1CCCC=C1C(C#N)=C(N)C2(C#N)C#N (centres undefined)	none
COc1ccc(CN/C=C2\CCCCC2=O)cc1	BoNT-A LC inh2 inconclusive, Bead autofluor 22197
CCOc1ccc(N(Cc2cc3ccc(C)cc3[nH]c2=O)S(C)(=O)=O)cc1	Bead autofluor 22539
CC1=C(C(=O)Nc2ccccc2)C(c2cccnc2)n2nc(-c3cccnc3)nc2N1 (centres undefined)	Bead autofluor 22749
O=C(Nc1ccccc1C(F)(F)F)c1cc(-c2ccccc2O)on1	none
Cc1ccc(NC(=O)C(Cc2ccccc2)NC(=O)c2ccco2)cc1 (centres undefined)	BoNT-A LC inh2 inconclusive, Bead autofluor 23460
CCOC(=O)c1c(-c2ccccc2)oc2ccc(O)c(CN3CCCC3)c12	Bead autofluor 17165
COc1cccc(/C=N/n2c(N)c(S(=O)(=O)c3cccs3)c3nc4ccccc4nc32)c1OC	Bead autofluor 16852
CSc1nc2n(n1)C(c1cc(Br)ccc1F)C(C(=O)N(C)C)=C(C)N2 (centres undefined)	Bead autofluor 20105
CCCCn1c(N)c(N(CCOC)C(=O)CSc2nnc(-c3ccco3)n2CC)c(=O)[nH]c1=O	none
COc1nc(OC)nc(N2CCC(C(=O)NCc3ccco3)CC2)n1	Bead autofluor 19494
O=C(c1ccccc1-c1nc(-c2ccccc2)no1)N1CCOCC1	Bead autofluor 18009
O=C1Nc2ccccc2SC1=Cc1ccccc1	none
CN(Cc1ccccc1)C(=O)c1csc([C@@H]2C[C@H](O)[C@@H](CO)O2)n1	none (no result: MazF activator)
Cc1cc(NCCCN2CCOCC2)n2ncc(-c3ccc(Cl)cc3)c2n1	BoNT-A LC inh2 inconclusive, Bead autofluor 23672
C=CCn1c(-c2cccc3ccccc23)n[nH]c1=S	Bead autofluor 21011
COC(=O)C1CN(S(=O)(=O)c2cc(OC)ccc2OC)CCS1 (centres undefined)	none
CCC(=O)Nc1ccc(S(=O)(=O)N2CCCCC2)cc1OC	none
Cc1ccc(S(=O)(=O)NNC(=O)c2sc(=S)n(C)c2C)cc1	none
CC(=O)N1CCC(=NNS(=O)(=O)c2cccc([N+](=O)[O-])c2)CC1	MazF activator 53
CCn1c(Cn2nnc(-c3ccccc3)n2)nnc1SCC(=O)Nc1cccc(C(C)=O)c1	none
CNC(=O)COc1ccc(S(=O)(=O)N2CCCC2)cc1	BoNT-F LC inh inconclusive
O=C(Nc1ccc(Oc2cccnc2)cc1)C1CCN(Cc2cccc(Cl)c2)CC1	none
CCn1c(SCC(=O)N2CCc3ccccc32)nnc1-c1ccncc1	none
Cc1cc(NC(=O)COC(=O)c2ccc(C)c(C)c2)no1	none
Oc1ccc(N=Cc2ccc(-c3cccs3)s2)cc1	Bead autofluor 16163
C=CCNC(=S)NNC(=O)c1cccc2ccccc12	Bead autofluor 21284
O=C(NCc1ccccc1)C12CC3CC(CC(Cl)(C3)C1)C2	none
CC(=O)C[C@H](O)CC(=O)[C@H]1OC(=O)[C@H](C)C/C=C\Cc2ccccc21	none
Cn1c(SCC(=O)N2CCN(c3cccc(Cl)c3)CC2)nnc1-c1ccncc1	Bead autofluor 22921
